Measurements from PubChem BioAssay AID886 (National Center for Advancing Translational Sciences (NCATS), 2007).
Several values for one entry are separate records, joined by “and”; a condition that tells them apart may be missing. Equal entries are not always repeated. About 2,500 (3.4%) of roughly 73,000 compounds were called active. Roughly 7% stayed inconclusive and do not appear here. The call rests on the fitted dose curve; in most records, active means well fitted inhibition curve with a large enough effect; inconclusive means small, poorly fitted or top-dose-only effect; inactive means no such curve, though single readings can be large or run the other way. The list comes from a sample in which actives are over-represented; it also holds similar structures and randomly drawn compounds.

target: 3-hydroxyacyl-CoA dehydrogenase type-2 (Homo sapiens) (UniProt Q99714); assay: qHTS Assay for Inhibitors of HADH2 (Hydroxyacyl-Coenzyme A Dehydrogenase, Type II); conditions: recombinant HADH2, NADH fluorescence, beta-hydroxybutyryl-CoA; series mostly up to 57.1 µM; activity change, negative = inhibition: at the top concentration; further: nearly all actives have a fitted effect of over 60% in size
Sequence (Q99714 whole entry, looked up): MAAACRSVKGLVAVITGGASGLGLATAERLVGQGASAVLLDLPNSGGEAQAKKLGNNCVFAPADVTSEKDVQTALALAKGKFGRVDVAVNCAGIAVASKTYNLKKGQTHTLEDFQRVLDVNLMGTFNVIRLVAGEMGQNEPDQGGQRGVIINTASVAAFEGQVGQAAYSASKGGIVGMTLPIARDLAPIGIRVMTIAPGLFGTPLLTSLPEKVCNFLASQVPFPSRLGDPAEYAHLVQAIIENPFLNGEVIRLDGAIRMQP
Sequence (Q99714 whole entry, looked up): as above
In short: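 20 nM HADH2 + cpd, 15 min RT; add 1 mM NAD+/90 uM beta-hydroxybutyryl-CoA; kinetic fluorescence 360/450 nm, 4 min. Tris-HCl pH 9.0, 0.01% Tween-20.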
On the % scale 0 is the no-effect control and ±100 the full control effect; potency means the concentration at half of the fitted maximal effect.

SMILES	activity change, negative = inhibition	Potency
C/C=C/C=C/C(=O)O	-5.22% (inactive)	–
Cc1ccnc(N)c1	–	inactive
O=C(NCc1ccccc1)[C@H]1C[C@@H]1[C@H](NP(=O)(c1ccccc1)c1ccccc1)c1ccccc1	-0.196% (inactive)	–
CC(=NCc1ccco1)C1=C(O)c2ccccc2C1=O	-18% (inactive)	–
COc1ccc(N2CCN(C(c3cc4ccc(C)cc4[nH]c3=O)c3nnnn3C3CCCC3)CC2)cc1 (stereo not drawn)	1.4% (inactive)	–
Oc1c(CN2CCOCC2)ccc(CN2CCOCC2)c1O	–	0.316 µM (active)
CCCN1C2=C(C(=O)CCC2)C(c2ccc(O)c(Br)c2)C2=C1CCCC2=O	–	15.8 µM (active)
N=C(CC(=O)Nc1ccccn1)c1ccccc1	6.89% [at 11.4 µM] (inactive)	–
C[C@@H]1CC[C@H]2[C@H](C)[C@H]3[C@H](C[C@H]4[C@@H]5CC=C6C[C@@H](O)CC[C@@]6(C)[C@@H]5C[C@@H](O)[C@]34C)N2C1	-8.91% [at 11.4 µM] (inactive)	–
CCOC(=O)Cc1csc(NC(=O)Nc2ccccc2)n1	-0.891% (inactive)	–
COc1ccc(OC)c(Nc2nc(-c3ccc(O)c(O)c3)cs2)c1	–	0.126 µM (active)
Cc1cnc(CNc2ncncc2-c2ccccc2Cl)cn1	-29.7% (inactive)	–
COCCCn1c2nc3ccccc3nc2c2c(=O)n(Cc3ccc(Cl)cc3)c(C)nc21	12% (inactive)	–
O=C(O)/C(=C/c1c(C(=O)O)[nH]c2cc(Cl)cc(Cl)c12)c1ccccc1	-3.85% (inactive)	–
COC(=O)c1cccc(NC(=O)CSc2nc(C)cc(=O)[nH]2)c1	-17.2% (inactive)	–
N#CC1=C(N)Oc2cc(O)ccc2C1C1CCCCC1 (stereo not drawn)	0.41% (inactive)	–
C[C@]1(C(=O)NCCc2c[nH]c3ccccc23)C=C[C@@H](Cc2ccccc2)N1C(=O)c1ccccc1	7.45% (inactive)	–
COc1ccccc1N1CCN(CCN2C(=O)c3ccccc3C(C)(C)C2=O)CC1	5.74% (inactive)	–
Oc1cc2c(cc1O)CN(C(=S)NCCc1ccc(Cl)cc1)CCC2	–	1.58 µM (active) and 631 nM (active)
CC(C)C[C@@H](CC(=O)N[C@@H](CCC(=O)O)CC(=O)O)NC(=O)[C@@H]1CCCC[C@H]1NC(=O)C[C@@H](NC(=O)C[C@H](Cc1c[nH]c2ccccc12)NC(=O)[C@@H]1CCCC[C@H]1N)C(C)C	-21.2% (inactive)	–
Cc1ccc(-n2c(N)c(C(=O)N3CCOCC3)sc2=S)c(C)c1	–	3.16 µM (active)
CN1CCN(CC(=O)C23CC4CC(CC(C4)C2)C3)CC1	1.99% (inactive)	–
O=c1oc2cc(O)ccc2cc1-c1ccc(F)cc1	15.3% (inactive)	–
CO[C@H]1COC(=O)[C@H](Cc2ccccc2)NC(=O)C/C=C\[C@@H](C)[C@H](OC)COC(=O)C/C=C\[C@@H]1C	2.71% [at 11.4 µM] (inactive)	–
CCOC(=O)c1[nH]c2ccc(OC)cc2c1NC(=O)N1CCOCC1	–	25.1 µM (active)

SMILES	activity change, negative = inhibition	Potency
CCn1c(SCC(=O)NCC2CCCO2)nc2cc(S(=O)(=O)N3CCCCC3)ccc21 (stereo not drawn)	-5.2% (inactive)	–
CCCCn1c(SCC(=O)NCC2CCCO2)nc2ccc(N3CCOCC3)cc2c1=O (stereo not drawn)	–	10 µM (active)
N#C/C(=C\c1ccc(O)c(O)c1)C(N)=O	–	31.6 µM (active)
c1ccc2[nH]c(NCCN3CCOCC3)nc2c1	-7.67% (inactive)	–
O=C(c1ccco1)N1CCC2(CC1)CN(c1ncccn1)C2	2.51% (inactive)	–
C=CC(=O)c1ccc2ccccc2c1	–	20 µM (active)
COc1cc(NC(=O)N2CCOCC2)cc(OC)c1	5.67% (inactive)	–
O=C(O)c1nccnc1C(=O)Nc1ccc(Br)cn1	-0.545% (inactive)	–
c1ccc(CSc2nnc(-c3ccco3)c(-c3ccco3)n2)cc1	–	5.01 µM (active)
C#CCCCCCCCCCCCCCCCC(=O)O	-6.22% (inactive)	–
CCCN(C/C=C\I)[C@@H]1CCc2cccc(O)c2C1	-1.63% (inactive)	–
CC(=O)N1CCC2(CCCN(Cc3ccccc3)C2)CC1	-9.14% (inactive)	–
COC(=O)[C@@]1(Cc2ccccc2)[C@H]2c3cc(C(=O)N4CCCC4)n(Cc4ccc(C)o4)c3C[C@H]2CN1C(=O)c1ccccc1	9.45% (inactive)	–
Cc1ccc(OCCCC(=O)N2CCOCC2)c(C)c1	13.5% (inactive)	–
O=c1c(-c2ccc(F)cc2)nc2cncnc2n1-c1ccccc1	-15.3% (inactive)	–
O=C(NCc1ccccn1)c1c(O)c2c([nH]c1=O)CCCC2	7.68% (inactive)	–
COC(=O)C1(C)C=CCN1C(=O)c1ccccc1 (stereo not drawn)	5.4% (inactive)	–
COC(=O)c1ccccc1NC(=O)c1ccccc1NS(C)(=O)=O	-21.3% (inactive)	–
c1coc(-c2nc3nc4ccccc4n3nc2-c2ccco2)c1	-23.9% (inactive)	–
O=C(NCc1ccccn1)c1cc2ccccc2oc1=O	-14.8% (inactive)	–
O=C1NC(=O)[C@@](Cc2ccccc2)(c2cccnc2)N1	1.4% [at 11.4 µM] (inactive)	–
O=C1C(c2[nH]c3ccccc3c2O)=Nc2ccccc21	13.6% (inactive)	–
CCOC(=O)NCc1ccc2c(c1)OCO2	0.436% (inactive)	–
FC(F)(F)c1cc(-c2ccco2)nc(N2CCOCC2)n1	1.09% (inactive)	–
Cc1nc(C)c(C(=O)Nc2cccc(C)c2C)o1	–	10 µM (active)

SMILES	activity change, negative = inhibition	Potency
CCCC[C@@H]1C[C@H]1C(NC(=O)c1ccco1)c1ccc(C(=O)OC)cc1 (stereo partly drawn)	-7.3% (inactive)	–
CC(=O)Oc1cccc(N2C(=O)C3CC=C(Cl)CC3C2=O)c1 (stereo not drawn)	-2.48% (inactive)	–
CCC(=O)Nc1ccc(C(=O)Nc2ccc3c(c2)C(=O)N(CC2CCCO2)C3=O)cc1 (stereo not drawn)	–	10 µM (active)
Cc1cc2nc3c(=O)[nH]c(=O)nc-3n(C[C@H](O)[C@H](O)[C@H](O)CO)c2cc1C	-15.5% (inactive)	–
N[C@@H](C(=O)O)c1ccc(P(=O)(O)O)cc1	11% (inactive)	–
COc1ccc(CCn2c(-c3ccco3)nc3nc4ccccc4nc32)cc1OC	-13.7% (inactive)	–
CC(C)[C@H](CO)Nc1nc(Nc2cc(N)cc(Cl)c2)c2ncn(C(C)C)c2n1	-27.7% (inactive)	–
CCC[C@@H]1C[C@@]1(CCC)[C@@H](NC(=O)c1ccccc1)c1ccc(C(=O)OC)cc1	-14.7% (inactive)	–
c1cncc(CNc2ccnc(-c3ccc4c(c3)OCO4)n2)c1	–	25.1 µM (active)
c1ccc2c(Nc3ccncc3)nc(-c3ccoc3)nc2c1	-3.7% (inactive)	–
c1ccc(CSc2nnc(-c3ccco3)n2Cc2ccccc2)cc1	6.77% (inactive)	–
C[C@H](CCC(=O)NCC(=O)O)[C@H]1CC[C@H]2[C@H]3[C@@H](C[C@@H](O)[C@]12C)[C@]1(C)CC[C@H](O)C[C@@H]1C[C@@H]3O	2.57% [at 25.6 µM] (inactive)	–
Cc1c2c(nc3ccccc13)-c1cccc(=O)n1C2	232% (inactive)	–
CC(=O)c1c(N2CCOCC2)nc(=S)n(-c2cc(C)ccc2C)c1C	0.579% (inactive)	–
O=C(Nc1nc(-c2ccc3c(c2)OCO3)cs1)c1ccncc1	1.46% (inactive)	–
CCC1=C/C(=C\c2ccc3c(c2)OCO3)C(=O)S1	–	31.6 µM (active)
c1ccc(Nc2nc(-c3ccncc3)cs2)nc1	4.64% (inactive)	–
Cc1ccc(-n2ncc3c(N4CCN(c5ccc(F)cc5)CC4)ncnc32)c(C)c1	9.76% (inactive)	–
COc1ccccc1CNc1nc(-c2c(C)noc2C)nc2ccccc12	-25.4% (inactive)	–
Cc1ccc(-c2nn(CC(C)(C)C)c3ncnc(N)c23)cc1	2.11% (inactive)	–
CN1CCC2(CC1)CCN(S(=O)(=O)c1ccccc1)CC2	1.8% (inactive)	–
CCOc1ccccc1C1C(C(=O)OC)=CN(C)C=C1C(=O)OC	–	31.6 µM (active)
Fc1ccc(-c2nnc(CSc3nnc(-c4ccc5c(c4)OCO5)o3)o2)cc1	6.68% (inactive)	–
Nc1ccc(-c2nnc(-c3ccc(-c4ccccc4)cc3)o2)cc1	–	31.6 µM (active)
C/C(CCN1CCc2nc(-c3ccccc3)c(-c3ccccc3)cc2C1)=N\O[C@@H](C)c1cn([C@@H]2COC[C@@H]2O)nn1	-0.942% [at 11.4 µM] (inactive)	–

SMILES	activity change, negative = inhibition	Potency
O=C(c1ccccc1)N1CCN(C(=O)N2CCCCC2)CC1	5.98% (inactive)	–
Cc1ccc(NC(=O)c2cccc(N(C)C)c2)cc1NC(=O)c1ccc(O)cc1	-1.28% (inactive)	–
COc1ccc(C(=O)n2nc(-c3ccc(Cl)cc3)nc2N)cc1OC	–	inactive
Cc1ccccc1NC(=O)c1ccccc1	-21.2% (inactive)	–
C[C@@H](C(=O)Nc1ccc2ccccc2c1)[C@@H]1C[C@@]1(C)[C@@H](NC(=O)c1cccnc1)c1ccccc1	–	inactive
COc1c(C)c2c(c(O)c1C/C=C(\C)CCC(=O)O)C(=O)OC2	–	inactive
N#Cc1cc2[nH]c(=O)c(=O)[nH]c2cc1[N+](=O)[O-]	-19.4% (inactive)	–
CCCn1c(-c2ccc(F)cc2)nc2c(NC3CCN(Cc4ccccc4)C3)nc(C)nc21 (stereo not drawn)	-21.3% (inactive)	–
Cc1cc(C)c2c(n1)nn1c(N3CCOCC3)cc(C)nc21	–	25.1 µM (active)
c1ccc(-c2cn3cccnc3n2)cc1	–	12.6 µM (active)
COc1ccc(-c2nc3cnc(OC)nc3n(Cc3ccc(F)cc3)c2=O)cc1	2.45% (inactive)	–
O=c1[nH]c(-c2cccs2)nc2ccccc12	-19.2% (inactive)	–
O=C(O)CC(C(=O)O)C(CC(=O)O)C(=O)O (stereo not drawn)	2.27% (inactive)	–
CCCc1[nH]nc2c1C(c1ccc(OC)c(Cn3nc(C)c(Br)c3C)c1)C(C#N)=C(N)O2 (stereo not drawn)	-1.8% (inactive)	–
COc1ccc(-c2oc3cc(OC)ccc3c2C(=O)c2ccc(C#N)cc2)cc1	2.77% (inactive)	–
CCCC(=O)Nc1cccc(-c2cn3ccsc3n2)c1	5.86% (inactive)	–
CC1=C(C(=O)OCc2ccccc2)C(c2ccc(C(F)(F)F)cc2)NC(=O)N1CCCCCC(=O)O (stereo not drawn)	6.51% (inactive)	–
COc1ccc(-c2[nH]nc3c2C(c2ccncc2)C(C#N)=C(N)O3)cc1 (stereo not drawn)	-18.9% (inactive)	–
N#Cc1cccc(-c2nc3cnc(N4CCNCC4)nc3n(C3CC3)c2=O)c1	170% (inactive)	–
Cc1nc2cnc(N3CCN(C)CC3)nc2n(CCC#N)c1=O	46.9% (inactive)	–
CC(=O)Nc1ccc(-c2cn3cccnc3n2)cc1	–	15.8 µM (active)
O=c1c(-c2cc(F)cc(F)c2)nc2cnc(Oc3ccccc3)nc2n1C[C@H]1CCCO1	13.6% (inactive)	–
CN(C)CCCNC(=O)c1ccc2[nH]c3ccccc3c2c1	–	25.1 µM (active)
